Only some compounds are listed: those with a hit (about 3.5% of all), similar ones and a draw of the others.
Rv3671c inh: Rv3671c serine protease inhibitors, primary screen, biochemical, fluorescence polarization, M. tuberculosis H37Rv; P9WHR9; inhibition, % at 5.96 µM; 320,000 tested, 0.048% active; AID 2606, 2010; in the data active = inhibition above about 38%;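 note: extracellular domain of Rv3671c used as enzyme; 0% = enzyme with DMSO and 100% = no enzyme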
FBA Mtb inh: Mtb FBA enzyme inhibitors, primary screen, biochemical, fluorescence, strain H37Rv; Fructose-bisphosphate aldolase (Mycobacterium tuberculosis (strain ATCC 25618 / H37Rv)), …; purified M. tuberculosis FBA, fluorescence read-out; inhibition, % at 1 µM; 360,000 tested, 2.3% active; in the data active = inhibition above about 27%;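 note: 0% = vehicle and 100% = reference inhibitor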
UGM FP inh: M. tuberculosis UGM enzyme inhibitors, primary screen, biochemical, fluorescence polarization, single point; UDP-galactopyranose mutase (Mycobacterium tuberculosis (strain ATCC 25618 / H37Rv)), …; purified UGM, fluorescence polarization probe displacement; inhibition, % at 10 µM; 320,000 tested, 0.06% active; AID 504406, 2011; in the data active = inhibition above about 10%, passing the limit was not always enough
Target sequence (P9WIQ1 whole entry, looked up): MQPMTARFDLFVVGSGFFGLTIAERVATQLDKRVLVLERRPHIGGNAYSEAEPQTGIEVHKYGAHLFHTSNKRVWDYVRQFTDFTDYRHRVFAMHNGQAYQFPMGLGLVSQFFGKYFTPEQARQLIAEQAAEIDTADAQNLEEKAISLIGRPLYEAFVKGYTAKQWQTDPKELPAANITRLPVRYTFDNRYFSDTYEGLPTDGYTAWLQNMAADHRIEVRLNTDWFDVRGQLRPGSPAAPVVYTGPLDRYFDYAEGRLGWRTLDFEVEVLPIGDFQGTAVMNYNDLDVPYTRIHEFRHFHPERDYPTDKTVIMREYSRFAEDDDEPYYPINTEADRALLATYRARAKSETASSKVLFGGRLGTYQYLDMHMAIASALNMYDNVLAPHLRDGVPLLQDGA
GDH-TPI counter: GDH-TPI coupling enzyme inhibitors, primary screen, artefact control for M. tuberculosis FBA inhibitor project, biochemical, absorbance, full deck | GDH-TPI coupled enzyme counterscreen, NADH absorbance | inhibition, % at 4.8 µM | 360,000 tested, 1.2% active | AID 588335, 2011; in the data active = inhibition above about 30%;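 note: 0% = DMSO wells and 100% = wells lacking the enzyme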
* marks the source's active call; other numbers are inactive results; / = no result given; + = active, no number.

SMILES	Rv3671c inh	FBA Mtb inh	UGM FP inh	GDH-TPI counter
COc1ccc(-c2nc3ccc(C(=O)NCCCN4CCOCC4)cc3nc2-c2ccc(OC)cc2)cc1	-30	5	0	-7
O=C(NCC(=O)N1CCC(Cc2ccccc2)CC1)c1ccc(Cl)cc1	-3	1	4	-2
CC(=O)Nc1ccc(/C=N/Nc2nc3ccccc3[nH]2)cc1	10	-5	-3	38*
COc1cc(C(=O)NN=Cc2ccc(N(C)C)cc2)cc(OC)c1OC	/	-2	/	42*
Cc1c(C)c2cc(Cl)c(OCC(=O)N3C[C@H]4C[C@@H](C3)c3cccc(=O)n3C4)cc2oc1=O	3	9	-2	10
Cc1ccc(/C=N/NC(=O)C(O)c2ccccc2)o1 (stereo unspecified)	8	4	0	31*
O=C(NCC1CCCO1)c1ccc2c(c1)N(Cc1ccccc1)C(=O)CS2 (stereo unspecified)	-2	-3	0	2
COc1ccc(CC(NC(C)=O)C(=O)NC2CCN(c3nc(C)cc(C)c3C#N)CC2)cc1 (stereo unspecified)	-2	19	-4	4
COc1ccc(C(=O)Nc2cccc(/C=C/c3nc4ccccc4c(=O)[nH]3)c2)cc1	-94	1	2	39*
COc1ccc(C2Nc3ccccc3C(=O)N2NS(=O)(=O)c2ccc(C)cc2)cc1 (stereo unspecified)	-7	19	1	7
CC(C)N(C(=O)[C@H]1CC(CC(=O)NCC23CC4CC(CC(C4)C2)C3)C(=O)N2CCc3c([nH]c4ccccc34)[C@]12C)C(C)C (stereo partly specified)	4	-1	/	7
Cc1cccc(Nc2cc(=O)n(C)c(=O)n2C)c1	/	0	/	11
OC1COC(O)C(O)C1O (stereo unspecified)	6	1	-5	9
COc1c(/C=N/Nc2ccc(C(=O)O)cc2)c(CCN(C)C(C)=O)cc2c1OCO2	8	-2	0	37*
O=C1CCCC/C1=C\Nc1ccc(C(=O)O)c(O)c1	2	6	1	18
O=C(N/N=C/c1c[nH]c2ccccc12)c1ccc(O)c(O)c1	-3	-1	0	36*
COc1ccccc1NC=C1C(=O)OC2(CCCCC2)OC1=O	4	-1	0	33*
CCN1CCN(c2nc3c(C)cccn3c(=O)c2/C=C(\C#N)C(=O)NCCCOC)CC1	0	143*	3	-5
CSc1ccc(/C=N/NC(=O)c2sccc2C)cc1	-7	-2	-1	45*
O=S(=O)(NC1CCCC1)c1cc(F)ccc1F	1	3	0	4
Cc1noc(NS(=O)(=O)c2ccc(NC(=O)c3ccc(N(C)C)cc3)cc2)c1C	2	3	0	32*
O=C(N/N=C/c1cccs1)c1cccc(NC(=O)c2ccccc2Cl)c1	-8	0	2	18
NC(=O)C(=O)N/N=C/c1c2ccccc2cc2ccccc12	-16	-3	7	11
Cc1noc(C)c1C(=O)Nc1nc2ccc(S(C)(=O)=O)cc2s1	7	1	8	54*
O=C(Nc1cccc(C(=O)O)c1)/C(=C\c1ccc2c(c1)OCO2)NC(=O)c1ccccc1	-7	-3	2	25
SMILES	Rv3671c inh	FBA Mtb inh	UGM FP inh	GDH-TPI counter
Cn1nnnc1SCC(=O)NC(=O)c1cccc([N+](=O)[O-])c1	11	8	0	4
Cc1nc(NCCc2ccc(S(N)(=O)=O)cc2)c2c(C)c(C)sc2n1	11	-4	0	-1
CCN(CC)CCCNc1oc(-c2ccccc2[N+](=O)[O-])nc1C#N	-6	1	2	8
COc1ccccc1/C=C/C=N/NC(=O)c1ccc(=O)n(C)c1	1	2	0	51*
CCOC(=O)c1c(C)oc2ccc(OS(C)(=O)=O)cc12	-1	-2	-3	-7
CCN(c1ccccc1)S(=O)(=O)c1ccc(N2CCN(c3ccc(O)cc3)CC2)nc1	0	-1	1	8
COc1cc(/C=N/NC(=O)c2nnn(-c3nonc3N)c2-c2cccs2)ccc1O	-2	4	1	47*
COc1cc(/C=N/NC(N)=S)ccc1OCC(=O)Nc1ccc(C)cc1	4	2	0	40*
O=C(C[n+]1cccc2ccccc21)c1ccc(Br)cc1	-7	1	2	3
Cc1cc(C(=O)N/N=C2\CC(=O)c3ccccc32)c(C)n1-c1ccccc1	-18	0	2	6
C=CCOC(=O)c1cc(-c2ccc(/C=C3\C(=O)NC(=O)C(C#N)=C3C)o2)ccc1Cl	/	6	/	34*
Cn1cnnc1SCC(=O)NC1CCCC1	0	-1	2	-2
Cc1cc(=O)oc2cc(OCC(=O)NCC3CCC(C(=O)O)CC3)ccc12 (stereo unspecified)	1	15	-1	-3
Oc1cc(O)cc(-c2cc3ccc(O)cc3o2)c1	5	177*	-1	0
O=C(N/N=C/c1cccs1)c1ccc(NC(=O)c2ccccc2Cl)cc1	1	0	-1	33*
CCc1ccc(N2CC(C(=O)Nc3cccc(S(=O)(=O)N4CCCC4)c3)CC2=O)cc1 (stereo unspecified)	-9	-3	0	-6
COC(=O)c1ccc2c(=O)n(-c3ccc(OC)cc3)c(=S)[nH]c2c1	-7	1	0	16
Brc1ccc(-c2nc3c4ccccc4ccn3c2Cc2ccccc2)cc1	/	2	/	2
Nc1cc(Cl)nc(N/N=C/c2ccc([N+](=O)[O-])cc2)n1	10	-4	4	33*
Cc1[nH]c2ccccc2c1/C=N/NC(=S)NC(C)C	18	-4	1	38*
CCCC(C)NC(=O)c1cc(S(=O)(=O)N2CCCCCC2)ccc1OC (stereo unspecified)	0	0	1	-2
COc1ccccc1-n1nnnc1SCC(=O)N(C)C1CCS(=O)(=O)C1 (stereo unspecified)	-9	7	-2	6
Fc1cc2nc(-c3ccncc3)[nH]c2cc1F	3	127*	0	1
CCOC(=O)C1=C(C)NC2=C(C(=O)CC(C)(C)C2)C1c1ccc(N(C)C)cc1 (stereo unspecified)	-3	0	1	3
CC(=O)N1CCN(C2=NC(=O)/C(=C/c3ccc(OS(=O)(=O)c4ccccc4)cc3)S2)CC1	-6	0	0	31*
CNc1cncc(-c2cccc(NS(C)(=O)=O)c2)n1	/	168*	/	19
CC1(O)C(c2ccccc2)=Nc2ccccc21 (stereo unspecified)	/	-1	/	15
